Inconclusive results are not listed. A call without a number means that no potency is given here. Activity calls are given as the source filed them. Unless noted, calls come from the whole dose curve; as a rule, active = well fitted cell-killing curve with a large enough effect; inconclusive = small, poorly fitted or top-dose-only effect, or effect the other way; inactive = no such curve, though single readings can be large or run the other way.
Test: qHTS profiling of the MIPE4 collection as inhibitors of Plasmodium falciparum (3D7) proliferation (AID 743344; call rule not given here)
Details: P. falciparum 3D7 in erythrocytes, SYBR Green DNA fluorescence, 72 h; at 28.5 µM unless noted
Outline: (§1)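 Parasite DNA was quantified by SYBR Green I fluorescence (ex 485, em 535 nm) after overnight lysis in saponin/Triton buffer at room temperature. Cultures at 0.3% parasitemia and 2.5% hematocrit were first exposed to compound for 72 h at 37 C; signals were normalised to artemisinin (0.29 uM) and vehicle wells.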

Structure (SMILES) | parasite growth, % of DMSO control
C[C@@H]1CCC2[C@@H](C)[C@@H](O)O[C@@H]3O[C@@]4(C)CC[C@@H]1[C@@]23OO4 (some centres not stated) | 5.03%
CCN(CC)Cc1cc(Nc2ccnc3cc(Cl)ccc23)ccc1O | 4.69% [at 9.64 µM]
CCOC(=O)C1=C(C)NC(C)=C(C(=O)OCC)C1c1ccccc1C=CC(=O)OC(C)(C)C | 6.3%

Test: qHTS profiling of the MIPE4 collection as inhibitors of Plasmodium falciparum (DD2) proliferation (AID 743345; call rule not given here)
Details: P. falciparum Dd2 in erythrocytes, SYBR Green DNA, 72 h; at 28.5 µM unless noted
Outline: as §1

Structure (SMILES) | parasite growth remaining, % of DMSO control (lower = more inhibition)
C[C@@H]1CCC2[C@@H](C)[C@@H](O)O[C@@H]3O[C@@]4(C)CC[C@@H]1[C@@]23OO4 (some centres not stated) | 6.44%
CCN(CC)Cc1cc(Nc2ccnc3cc(Cl)ccc23)ccc1O | 9.46% [at 9.64 µM]
CCOC(=O)C1=C(C)NC(C)=C(C(=O)OCC)C1c1ccccc1C=CC(=O)OC(C)(C)C | 7.86%

Test: qHTS profiling of the MIPE4 collection as inhibitors of Plasmodium falciparum (DD2) proliferation (Rep 2) (AID 743346; call rule not given here)
Details: P. falciparum Dd2 in erythrocytes, SYBR Green DNA, 72 h; at 28.5 µM unless noted
Outline: as §1

Structure (SMILES) | parasite growth, % of control (lower = inhibition)
C[C@@H]1CCC2[C@@H](C)[C@@H](O)O[C@@H]3O[C@@]4(C)CC[C@@H]1[C@@]23OO4 (some centres not stated) | 10.6%
CCN(CC)Cc1cc(Nc2ccnc3cc(Cl)ccc23)ccc1O | 11.1% [at 9.64 µM]
CCOC(=O)C1=C(C)NC(C)=C(C(=O)OCC)C1c1ccccc1C=CC(=O)OC(C)(C)C | 19.9%

Test: qHTS profiling of the MIPE4 collection as inhibitors of Plasmodium falciparum (HB3) proliferation (AID 743347; call rule not given here)
Details: P. falciparum HB3 in erythrocytes, SYBR Green DNA, 72 h; at 28.5 µM unless noted
Outline: as §1

Structure (SMILES) | growth, % of control
C[C@@H]1CCC2[C@@H](C)[C@@H](O)O[C@@H]3O[C@@]4(C)CC[C@@H]1[C@@]23OO4 (some centres not stated) | 6.11%
CCN(CC)Cc1cc(Nc2ccnc3cc(Cl)ccc23)ccc1O | 3.47% [at 9.64 µM]
CCOC(=O)C1=C(C)NC(C)=C(C(=O)OCC)C1c1ccccc1C=CC(=O)OC(C)(C)C | 11.8%

Test: qHTS assay to identify small molecule inhibitors of chordoma cells - UCH-1 (AID 1259355); note: nearly all actives have a fitted effect of over 55% in size; note: potency is the fitted concentration of half-maximal effect
Details: UCH-1 chordoma viability, CellTiter-Glo, 48 h, combination, with auranofin plus four topoisomerase inhibitors; series mostly up to 46.1 µM
Outline: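 Screening used approved and investigational drugs in 15-point titration against 800 seeded cells per well. A fixed combination of auranofin with camptothecin, doxorubicin, rubitecan and topotecan followed compound addition, and growth was scored by CellTiter-Glo after 48hr.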

Structure (SMILES) | Potency
C[C@@H]1CCC2[C@@H](C)[C@@H](O)O[C@@H]3O[C@@]4(C)CC[C@@H]1[C@@]23OO4 (some centres not stated) | inactive
C=C[C@]1(C)C[C@@H](OC(=O)CSC(C)(C)CNC(=O)[C@H](N)C(C)C)[C@]2(C)[C@H](C)CC[C@]3(CCC(=O)[C@H]32)[C@@H](C)[C@@H]1O | inactive
CC(C(=O)O)c1ccc(N2Cc3ccccc3C2=O)cc1 (configuration not stated) | inactive
CCCCCCCCCCCCCCCC(=O)OCC(COC(=O)CCCCCCCCCCCCCCC)OC(=O)CCCCCCCCCCCCCCC | inactive
Cc1ccccc1OCC(O)CNCCOc1ccc(C(N)=O)cc1 (configuration not stated) | inactive
CC(C)(C)NC(=O)[C@@H]1C[C@@H]2CCCC[C@@H]2CN1C[C@@H](O)[C@H](Cc1ccccc1)NC(=O)[C@H](CC(N)=O)NC(=O)c1ccc2ccccc2n1 | inactive
CC(C)(C)C1(O)CCN2CC3c4ccccc4CCc4cccc(c43)C2C1 (configuration not stated) | inactive
CC(NNC(=O)c1ccccc1)c1ccccc1 (configuration not stated) | inactive
COCC(=O)Nc1cc(Sc2ccccc2)ccc1N=C(NC(=O)OC)NC(=O)OC | inactive
CCN(CC)CCOc1ccc(-c2nc3cc(Cl)ccc3s2)cc1 | inactive
C/C1=C2N=C(/C=C3N=C(/C(C)=C4\[N-][C@@](C)([C@@H]5N=C1[C@](C)(CCC(=O)NCC(C)OP(=O)(O)O[C@H]1[C@@H](O)[C@@H](n6cnc7cc(C)c(C)cc76)O[C@@H]1CO)[C@H]5CC(N)=O)[C@@](C)(CC(N)=O)[C@@H]4CCC(N)=O)[C@@](C)(CC(N)=O)[C@@H]\3CCC(N)=O)C(C)(C)[C@@H]/2CCC(N)=O.CC(=O)O.[Co] (some centres not stated) | inactive
CO/N=C(\C(=O)N[C@@H]1C(=O)N2C(C(=O)O)=C(CSc3cnns3)CS[C@H]12)c1csc(N)n1 | inactive
CC1=C(/C=C/C(C)=C/C=C/C(C)=C/C=C/C=C(C)/C=C/C=C(C)/C=C/C2=C(C)C(=O)CCC2(C)C)C(C)(C)CCC1=O | inactive
CCNC(=O)[C@@H]1CCCN1C(=O)[C@H](CCCN=C(N)N)NC(=O)[C@H](CC(C)C)NC(=O)[C@@H](Cc1c[nH]c2ccccc12)NC(=O)[C@H](Cc1ccc(O)cc1)NC(=O)[C@H](CO)NC(=O)[C@H](Cc1c[nH]c2ccccc12)NC(=O)[C@H](Cc1cnc[nH]1)NC(=O)[C@@H]1CCC(=O)N1 | 31.6 µM (active)
COc1ccc(CCNC[C@H](O)c2ccc(O)cc2)cc1OC | inactive
CC[C@H]1OC(=O)[C@H](C)[C@@H](O[C@H]2C[C@@](C)(OC)[C@@H](O)[C@H](C)O2)[C@H](C)[C@@H](O[C@@H]2O[C@H](C)C[C@H](N(C)C)[C@H]2O)[C@](C)(O)C[C@@H](C)/C(=N\OCOCCOC)[C@H](C)[C@@H](O)[C@]1(C)O | inactive
CO[C@@H]1[C@@H](O[C@@H]2O[C@H](C)[C@@H](O[C@H]3C[C@@](C)(O)[C@@H](OC(=O)CC(C)C)[C@H](C)O3)[C@H](N(C)C)[C@H]2O)[C@@H](CC=O)C[C@@H](C)C(=O)/C=C/C2OC2C[C@@H](C)OC(=O)C[C@H]1OC(C)=O (some centres not stated) | inactive
CCN(CC)Cc1cc(Nc2ccnc3cc(Cl)ccc23)ccc1O | inactive
C#C[C@]1(O)CC[C@H]2[C@@H]3CCC4=CCCC[C@@H]4[C@H]3C(=C)C[C@@]21CC | inactive
Nc1c(N=Nc2ccc(-c3ccc(N=Nc4cc(S(=O)(=O)O)c5ccccc5c4N)cc3)cc2)cc(S(=O)(=O)O)c2ccccc12 | inactive

Structure (SMILES) | Potency
CCOC(=O)C1=C(C)NC(C)=C(C(=O)OCC)C1c1ccccc1C=CC(=O)OC(C)(C)C | inactive
C#C[C@]1(O)CC[C@H]2[C@@H]3CCC4=C/C(=N/O)CC[C@@H]4[C@H]3CC[C@@]21CC | inactive
C[C@]12O[C@H](C[C@]1(O)CO)n1c3ccccc3c3c4c(c5c6ccccc6n2c5c31)CNC4=O | 11.2 µM (active)
C[C@]12C=CC(=O)N[C@@H]1CC[C@@H]1[C@@H]2CC[C@]2(C)[C@@H](C(=O)Nc3cc(C(F)(F)F)ccc3C(F)(F)F)CC[C@@H]12 | inactive
CC1=C(/C=C/C(C)=C/C=C/C(C)=C/CO)C(C)(C)CCC1 | inactive
COc1ccc(C[C@H](N)C(=O)N[C@H]2[C@@H](O)[C@H](n3cnc4c(N(C)C)ncnc43)O[C@@H]2CO)cc1 | 11.2 µM (active)
Clc1cc(Cl)c(OCC#CI)cc1Cl | inactive
COc1cc([C@@H]2c3cc4c(cc3[C@@H](O[C@@H]3O[C@@H]5CO[C@@H](C)O[C@H]5[C@H](O)[C@H]3O)[C@H]3COC(=O)[C@H]23)OCO4)cc(OC)c1O | inactive
CNC(C)[C@@H]1CC[C@@H](N)[C@@H](O[C@H]2[C@H](O)[C@@H](O[C@H]3OC[C@](C)(O)[C@H](NC)[C@H]3O)[C@H](N)C[C@@H]2N)O1 (some centres not stated) | inactive
CC[C@@H](C(=O)O)[C@@H]1O[C@@H]([C@@H](C)[C@H](O)[C@H](C)C(=O)[C@H](CC)[C@H]2O[C@]3(C=C[C@@H](O)[C@]4(CC[C@@](C)([C@H]5CC[C@](O)(CC)[C@H](C)O5)O4)O3)[C@H](C)C[C@@H]2C)[C@@H](C)C[C@@H]1C | 3.55 µM (active)
Nc1ncnc2c1ncn2[C@@H]1O[C@H](COP(=O)(O)OP(=O)(O)OP(=O)(O)O)[C@@H](O)[C@H]1O | inactive
CC1(C)S[C@@H]2[C@H](NC(=O)[C@@H](NC(=O)N3CCNC3=O)c3ccccc3)C(=O)N2[C@H]1C(=O)O | inactive
CC1(C)S[C@@H]2[C@H](NC(=O)C(N)c3ccccc3)C(=O)N2[C@H]1C(=O)OC1OC(=O)c2ccccc21 (some centres not stated) | inactive
CNc1cc(OC)c(C(=O)N[C@H]2CCN(Cc3ccccc3)[C@H]2C)cc1Cl | inactive
Cc1cc(/C=C/c2ccc3cc(N(C)C)ccc3[n+]2C)c(C)n1-c1ccccc1 | 5.01 µM (active)
Cc1ccccc1 | inactive
O=C(Nc1cccc(C(F)(F)F)c1)c1cc(Br)cc(Br)c1O | 12.6 µM (active)
C#CCOc1ccc2c(C)cc(=O)oc2c1 | inactive
COc1ccc2c3c1O[C@H]1C[C@@H](O)C=C[C@@]31CCN(C)C2 | inactive
CO[C@H]1C[C@H](O[C@H]2[C@H](C)[C@@H](O[C@@H]3O[C@H](C)C[C@H](N(C)C)[C@H]3OC(C)=O)[C@@H](C)C[C@]3(CO3)C(=O)[C@H](C)[C@@H](OC(C)=O)[C@@H](C)[C@@H](C)OC(=O)[C@@H]2C)O[C@@H](C)[C@@H]1OC(C)=O | inactive
